STK33 kinase inh = human STK33 kinase inhibition | Q9BYT3 | AID 2661 | purified STK33, MBP phosphorylation, ADP-Glo luminescence | inhibition, % at 10 µM | 0.073% of 320,000 active;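 active = inhibition at or above 25%, using the most active replicate where run in duplicate; inactive = inhibition below 25%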
DYRK1A inh = inhibitors of rat Dyrk1A kinase. ADP-Glo luminescence, NFATc1 peptide. 0.43% of 310,000 active. AID 504441. inhibition, % at 12.5 µM; in the data active = inhibition above about 50%
HIF activator = HIF pathway transcriptional activation. U2OS HRE-luciferase reporter, luminescence; normalized: DMSO 0%, desferrioxamine 100%. activation, % at 7.5 µM (by protocol). 0.32% of 300,000 active. AID 1910;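 active = mean activation of at least 10% of the iron chelator positive control signal, with at least half of replicates also reaching 10%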
PP5 inh = inhibitors of human protein phosphatase 5 (PP5); purified PP5c, OMFP substrate fluorescence; inhibition, % at 6.7 µM; 0.18% of 320,000 active;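 active = inhibition above the campaign's mean inhibition across all tested compounds plus 3 SD, cut at about 9.5% in these data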
PP1 counter = blocks human PP1-alpha phosphatase, a PP5 counter-screen | P62136 | purified PP1alpha, OMFP fluorescence | 0.9% of 320,000 active | inhibition, % at 6.7 µM | AID 2235;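 active = inhibition above the mean inhibition of all tested compounds plus 3 SD, computed separately for each screening campaign, cut at about 15% in these data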
Target sequence (P62136 whole entry, looked up): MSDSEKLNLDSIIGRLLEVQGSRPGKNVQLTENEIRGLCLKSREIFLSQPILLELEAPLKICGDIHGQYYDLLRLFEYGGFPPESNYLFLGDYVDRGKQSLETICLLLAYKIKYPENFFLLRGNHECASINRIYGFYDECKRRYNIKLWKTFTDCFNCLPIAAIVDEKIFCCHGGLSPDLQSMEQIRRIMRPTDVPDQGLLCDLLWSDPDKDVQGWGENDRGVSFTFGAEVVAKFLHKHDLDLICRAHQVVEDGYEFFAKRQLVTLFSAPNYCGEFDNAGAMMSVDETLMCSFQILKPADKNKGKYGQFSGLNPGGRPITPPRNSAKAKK
PP5 conf = confirmation of human PP5 phosphatase inhibitors. AID 2331. inhibition, % at 6.7 µM. Purified PP5, fluorogenic phosphatase substrate, fluorescence. 22% of 460 active. shares compounds with PP5 inh; in the data active = inhibition above about 9.5%
PP1 inh counter = PP1 phosphatase inhibition, counter-screen for PP5 inhibitors; shares compounds with PP5 inh; PP1 enzyme, fluorescent phosphatase substrate; inhibition, % at 6.7 µM; 4% of 460 active; in the data active = inhibition above about 16%
Numbers stand for hits; – = inactive; · = no result shown. Rows were chosen to be rich in hits. Some 1.5% of all compounds tested hit in one or more screens of this group.

SMILES | STK33 kinase inh | DYRK1A inh | HIF activator | PP5 inh | PP1 counter | PP5 conf | PP1 inh counter
CCc1ccc(-c2cc(C(=O)N/N=C/c3ccccn3)[nH]n2)cc1 | – | – | – | – | – | · | ·
Cn1cccc1/C=N\NC(=O)c1cncc(Br)c1 | – | · | – | – | – | · | ·
CCC(C)NC(=O)C(=O)NCc1ccccn1 (stereo not drawn) | – | – | – | – | – | · | ·
Cc1ccc(C)c(N2CCN(C(=O)Cc3ccc(-n4c(=O)[nH]c5ccsc5c4=O)cc3)CC2)c1 | – | – | – | 12.6 | – | – | –
CCOc1cc(CNc2ncc(-c3ccc(OC)cc3)n2C)ccc1O | – | – | – | 10.5 | – | – | –
CC(=O)c1ccc(NC2=C(N3CCOCC3)C(=O)c3ccccc3C2=O)cc1 | – | – | – | 10.5 | – | 16.2 | –
Cc1ccc(NC2=C(N3CCOCC3)C(=O)c3ccccc3C2=O)cc1 | – | – | – | 10.5 | – | 29.6 | –
CCOc1ccc(S(=O)(=O)NC(C)(C)C)cc1-c1nc2c(C(C)(C)C)nn(C)c2c(=O)[nH]1 | – | – | · | 10.2 | – | – | –
COc1ccc(OC)c(CCNC(=O)c2cccc(NC(=O)C3=C(C)OCCS3)c2)c1 | – | – | – | – | – | · | ·
N#Cc1ccccc1S(=O)(=O)N1CCN(C(=O)Cc2coc3cc(O)ccc23)CC1 | – | · | · | – | – | · | ·
CC(C)COC(=O)c1ccc(NC(=O)C2C3CCC(C3)C2C(=O)O)cc1 (stereo not drawn) | – | – | – | – | – | · | ·
COc1ccc(C2=NN(c3nc(-c4ccc(CNC(C)=O)cc4)cs3)C(c3ccco3)C2)cc1 (stereo not drawn) | – | – | – | – | – | · | ·
CCc1ccccc1NC(=O)C1C2C=CC(O2)C1C(=O)O (stereo not drawn) | – | – | – | 21.1 | – | – | –
O=C(CNC(=O)c1ccco1)OCC(=O)c1ccc(Cl)cc1Cl | – | – | – | – | – | · | ·
O=C(NN=Cc1c(O)ccc2ccccc12)c1ccncc1 | · | – | · | · | · | · | ·
O=C(COc1cccc2ccccc12)Nc1nc2ccccc2[nH]1 | – | – | · | 10.5 | – | – | –
CCOC(=O)c1c(-c2cccc3ccccc23)csc1NC(=O)C1C2CCC(O2)C1C(=O)O (stereo not drawn) | – | – | – | 10.8 | – | – | –
Cc1ccc(C)c(-n2nnnc2SCC(=O)NNC(=O)c2ccco2)c1 | · | – | – | – | – | · | ·
C[C@H](NC(=O)c1nc[nH]c1C(=O)N[C@@H](CCCCNC(=O)OC(C)(C)C)C(=O)OC(C)(C)C)C(=O)OC(C)(C)C | – | – | – | 9.6 | – | – | –
CC(C)c1ccc(C(O)P(=O)(OCc2ccccc2)c2ccc(N(C)C)cc2)cc1 (stereo not drawn) | – | – | – | 9.7 | – | – | –
O=c1[nH]c(C2CCN(S(=O)(=O)c3ccccc3)CC2)nc2c1nnn2Cc1ccc2c(c1)OCCO2 | – | – | – | – | – | · | ·
Cc1cc(C)c(C(=O)COC(=O)Cn2c(C)csc2=O)cc1C | – | – | – | – | – | · | ·
Oc1ccccc1N=N/C(=N/Nc1ccccc1O)c1ccccc1 | – | · | – | – | – | · | ·
Cc1cccc(NC(=O)c2nc[nH]c2C(=O)N[C@@H](CCCCNC(=O)OC(C)(C)C)C(=O)OC(C)(C)C)c1 | – | – | – | 11.4 | – | – | –
Nc1nonc1N/N=C/c1c(O)ccc2ccccc12 | – | – | – | – | – | · | ·
SMILES | STK33 kinase inh | DYRK1A inh | HIF activator | PP5 inh | PP1 counter | PP5 conf | PP1 inh counter
CC(C)C[C@H](NC(=O)c1[nH]cnc1C(=O)N[C@@H](C)c1ccccc1)C(=O)OC(C)(C)C | – | – | – | 9.9 | – | 9.7 | –
CCOc1ccc(-n2c(SCC(=O)c3c(N)n(C)c(=O)n(C)c3=O)nnc2-c2cccnc2)cc1 | – | – | – | – | – | · | ·
CC(C)(C)OC(=O)[C@H](Cc1ccccc1)NC(=O)c1nc[nH]c1C(=O)NC1CCN(C(=O)OC(C)(C)C)CC1 | – | – | – | 10.1 | – | 10.1 | –
CC(C)C[C@H](NC(=O)c1nc[nH]c1C(=O)N[C@@H](CCCCNC(=O)OC(C)(C)C)C(=O)OC(C)(C)C)C(=O)OCc1ccccc1 | – | – | – | 10.9 | – | – | –
CCN(CC)CCn1c(O)c(N=O)c2ccccc21 | – | – | – | – | – | · | ·
CCCNC(=O)COc1cccc(C(=O)NCc2ccccc2)c1 | – | – | – | – | – | · | ·
Fc1ccccc1OCCCCN1CCCCC1 | – | – | – | 13.1 | – | – | –
CC1(OC(=O)C2CCCC2)C(=O)C=C2C=C(c3ccsc3)N(CCCCO)C=C2C1=O (stereo not drawn) | – | – | – | 10.0 | – | 43.8 | 17.9
CCOc1ccccc1NC(=O)C1C2C=CC(O2)C1C(=O)O (stereo not drawn) | – | – | – | 29.8 | – | – | –
O=C(Nc1ccc2c(c1)C(=O)OC2)c1ccc(F)cc1F | – | · | – | – | – | · | ·
O=[N+]([O-])c1cccnc1N1CCC(c2cc(-c3cccc(C(F)(F)F)c3)n[nH]2)CC1 | – | – | – | 10.4 | – | – | –
CC(C)(C)OC(=O)NCCCCCNC(=O)c1[nH]cnc1C(=O)N[C@@H](CCCCNC(=O)OC(C)(C)C)C(=O)OC(C)(C)C | – | – | – | 13.1 | – | – | –
N=c1c2c(-c3ccccc3)c(-c3ccccc3)oc2ncn1CCN1CCOCC1 | – | – | – | 10.8 | – | – | –
NC(=O)C1CCN(CC(=O)Nc2ccc3c(c2)OCCO3)CC1 | – | – | · | · | · | · | ·
O=c1ccc2cc(S(=O)(=O)Nc3ccc(Br)cc3)ccc2o1 | – | · | – | · | · | · | ·
CCn1c(=O)c(=O)n(CC)c2cc(S(=O)(=O)Nc3cc(C)ccc3C)ccc21 | – | – | – | – | – | · | ·
Cc1nc2cc3nc(C(F)(F)F)[nH]c3cc2[nH]1 | – | – | – | – | – | · | ·
COC(=O)c1ccc(C2C(C(=O)OCC(C)C)=C(C)N=C3SCCC(=O)N32)cc1 (stereo not drawn) | – | – | – | 10.1 | – | – | –
Cc1ccc(C(=O)O)cc1-n1c(=O)n(Cc2ccccc2)c(=O)c2[nH]cnc21 | – | – | – | – | – | · | ·
OCC1(Cc2ccccc2)CCCN(Cc2c[nH]c3ccccc23)C1 (stereo not drawn) | – | – | – | – | – | · | ·
Cc1ccc(CSc2nnc(-c3ccncc3)n2C)cc1 | – | – | – | – | – | · | ·
O=C1C2C(c3ccccc3)CC=CC2[C@H](c2ccc3ccccc3c2)N1Cc1ccccc1 (stereo partly drawn) | – | – | – | – | – | · | ·

High-throughput results: PubChem BioAssay, several laboratories
